Compound activity: PubChem BioAssay, National Center for Advancing Translational Sciences (NCATS)
IL1B secr inh: inhibitors of inflammasome signaling (IL-1 beta secretion). THP-1 LPS/ATP IL-1B secretion, AlphaLISA, 16 h; stronger effect = lower value. activity change, % at 57.5 µM. actives 4.7% (n = 360,000). AID 743279; in the data active means activity change below about -50%; inconclusive means mostly about -30% to -49%; further: on the % scale 0 is the no-effect control and ±100 the full control effect
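THP-1 cells pretreated 1 hr with compounds (up to 57.5 uM final), then stimulated with LPS (250 ng/mL final) plus ATP (1.25 mM final); secreted IL-1B measured by AlphaLISA after 16 hr, decreased signal indicating inhibition.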
HepG2 viability: counter-screen for TGF-b inhibitors: cytotoxicity in HepG2 cells | HepG2 CAGA-GFP viability, ATP luminescence, 18 h | Potency, µM (doses to about 46.1 µM), inactives show at the highest dose activity change, negative = cytotoxicity, most hits filed as cytotoxic | actives 0.76% (n = 410,000) | AID 588856; further: potency means the concentration at half of the fitted maximal effect
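HepG2 CAGA-GFP cells (1000/well, DMEM with 1% FBS) received compound, then TGF-beta at 500 pg/mL final, and were incubated 18 hours at 37 degrees C. Viability was read by CellTiter-Glo luminescence. Media-only wells were set as complete cell-killing and DMSO as no toxicity.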
Giardia killer: kills Giardia lamblia | Giardia lamblia trophozoite viability | activity change, % at 7.66 µM, hits read low | actives 0.15% (n = 340,000) | AID 540267; in the data active means activity change below about -80%; inconclusive means between about -30% and that limit;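 further: parasites exposed to compound for two days anaerobically before the ATP read; on the % scale 0 is the no-effect control and ±100 the full control effect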
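Luminescence from cellular ATP indicates surviving trophozoites (100 cells/well) following 48 hrs anaerobic compound treatment at 37 deg C; signal develops 15-30 min at room temperature.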
HT1080NT lethal: kills 2HG-producing HT-1080-NT fibrosarcoma cells; HT-1080-NT fibrosarcoma viability, CellTiter-Glo ATP luminescence, 48 h; Potency, µM (highest dose often 46.1 µM), without a hit: at the top dose activity, negative = less viability, hits mostly cytotoxic; actives 1.6% (n = 360,000); AID 686970;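 further: NT is the 2HG producing partner of a matched IDH1 knockdown line; potency means the concentration at half of the fitted maximal effect; 0% = DMSO-treated cells and -100% = media-only wells without cells; nearly all actives have a fitted effect of over 55% in size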
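Read-out is CellTiter-Glo luminescence after 10 minutes at room temperature, following 48 hours' compound treatment of HT-1080-NT cells (750 cells/well, RPMI, 5% FBS, 37 degrees C).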
HT1080 IDH1KD tx: kills HT-1080 cells with IDH1 knockdown. HT-1080 IDH1 knockdown viability, ATP luminescence, 48 h. Potency, µM (series often up to 46.1 µM), for the others: at the top dose activity, negative = toxicity, hits mostly cytotoxic. actives 2% (n = 360,000);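 further: potency means the concentration at half of the fitted maximal effect; 0% = DMSO wells and -100% = cell-free medium wells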
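CellTiter-Glo luminescence after 48 h compound exposure at 37 degrees C of IDH1-knockdown HT-1080 cells in 5% FBS RPMI. %Activity scaled between DMSO wells and cell-free media wells, with curves fitted and assigned curve classes.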
TGFb SMAD3 inh: TGF-b pathway inhibition | HepG2 CAGA-GFP TGF-b/SMAD3 reporter, GFP fluorescence, 18 h; TGF-beta stimulated, 500 pg/mL final | Potency, µM (titrated, usually from 46.1 µM), for the others: at the highest dose activity, negative = inhibition, usual class: inhibitors | actives 1.2% (n = 410,000); further: potency means the concentration at half of the fitted maximal effect; on the % scale 0 is the no-effect control and ±100 the full control effect; nearly all actives have a fitted effect of over 65% in size
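Inhibition of TGF-beta-driven CAGA-GFP reporter expression in HEPG2 cells is measured by cellular GFP fluorescence after 18 h stimulation with 500 pg/mL recombinant TGF-beta in 1% FBS medium at 37 degrees C.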
Starred values were filed as active, the others as inactive; ? = inconclusive; / = no result shown. Sampled rows, rich in hits. Any-hit rate of the full collection: about 6.5%. Unless noted, the call rests on the fitted dose curve; in most records, active means well fitted curve in the direction sought with a large enough effect; inconclusive means small, poorly fitted or top-dose-only effect, or another doubt; inactive means no such curve, though single readings can be large; an effect the other way counts as inactive or inconclusive.

SMILES	IL1B secr inh	HepG2 viability	Giardia killer	HT1080NT lethal	HT1080 IDH1KD tx	TGFb SMAD3 inh
O=C(CCn1c(=O)c2cccn2c2cccnc21)N1CCN(c2cccc(C(F)(F)F)c2)CC1	/	-42%	/	/	/	11µM*
CCOC(=O)c1cc(-c2ccc(F)cc2)n(CCC(=O)NCc2ccccc2OC)c1C	/	-25%	/	/	/	-42%
COc1ccc(CNC(=O)CSc2ncnc3ccccc23)cc1OC	12	1%	-18	-8%	-4%	2%
COc1ccccc1-c1c(C)nn2c(N3CCC(C)CC3)cc(C)nc12	-51*	17%	13	-2%	12%	-10%
CCN(CC)CCNC(=S)Nc1ccc2nc(N3CCOCC3)cc(C)c2c1	?	0%	10	-7%	0%	1%
O=C1NC[C@H](Cc2ccccc2)N(C[C@@H]2CCCN2C[C@H](Cc2ccc(O)cc2)N2C[C@H](Cc3ccc(O)cc3)N(CCc3ccccc3)C(=O)C2=O)C1=O	-20	/	/	-4%	7%	/
COc1ccc(C(=O)Nc2ccc3[nH]ccc3c2)cc1	-16	-33%	-89*	18µM*	21µM*	-9%
Cc1ccc(C)c(N2CCN(C(=O)C3CCCN(S(=O)(=O)c4cccc5nonc45)C3)CC2)c1 (configuration not stated)	/	-13%	/	/	/	-25%
CN1CCN(c2ccccc2NC(=O)c2sc3ccccc3c2Cl)CC1	?	-16%	3	?	?	0%
O=C1C=C(NCc2ccccc2)c2ccccc2C1=O	-101*	-109%	-22	3.7µM*	4.6µM*	?
CCc1ccc(CCC(=O)Nc2sc(C)c(C)c2C(=O)OC)o1	0	-4%	-6	0%	-29%	?
COc1cccc(C(=O)/C=C/c2ccc(SC)cc2)c1	-20	-49%	0	-3%	?	-26%
O=C1NC[C@H](CCCCN2C[C@H](Cc3ccccc3)N(CCc3ccccc3)C(=O)C2=O)N(CCC2CCCCC2)C1=O	?	/	/	3%	6%	/
O=C(C[n+]1ccc(/C=C/c2ccccc2)cc1)c1ccc2c(c1)OCCO2	-94*	-32%	-3	?	16µM*	-17%
COc1cccc(-c2cnc3c(NC(C)=O)cc(-c4ccc(OC)c(OC)c4)cn23)c1	?	0%	/	?	?	24%
CCCN1C=CC(=C2C(=O)c3ccccc3C2=O)C=C1	?	7.1µM*	-97*	5.6µM*	11µM*	5%
O=C(O)CCCCN1C(=O)/C(=C\c2ccc(OCc3ccccc3)c(OCc3ccccc3)c2)SC1=S	-93*	-5%	20	-12%	-12%	1%
O=S(=O)(NCc1ccco1)c1ccc2c(c1)Cc1ccccc1-2	0	73%	5	1%	-19%	10%
Cc1ccc(S(=O)(=O)Nc2ccc(O)c3ccccc23)c(C)c1	-81*	-95%	-9	29µM*	?	?
CC1CCCN(C(=O)N2c3ccccc3Sc3ccccc32)C1 (configuration not stated)	-1	-14%	0	?	10µM*	4%
COc1ccc(C2NC(=O)c3ccccc3N2)c(OC)c1OC (configuration not stated)	21	-10%	/	-16%	?	0%
CCC(C)Oc1ccc(/C=C/c2[nH]c(=O)[nH]c(=O)c2[N+](=O)[O-])cc1OC (configuration not stated)	-102*	-2%	-7	-25%	?	-13%
CCC1CN(C(=O)N2CCC(C(=O)NCCc3ccccc3C)CC2)c2ccccc2O1 (configuration not stated)	/	-30%	/	/	/	?
CCCn1c(NCc2ccccc2NS(=O)(=O)c2ccc(C)cc2)nc2ccccc21	11	-10%	17	?	?	0%
Cn1c(CCNC(=O)c2ccco2)nc2cc(NC(=O)c3ccco3)ccc21	14	-2%	-17	3%	1%	20%
Nc1nc2ccc(Cl)cc2cc1C(=O)NCCc1ccc(Cl)cc1Cl	49	/	/	1%	2%	/
CCN(CC)S(=O)(=O)c1ccc(N2CCCC2)c(NC(=O)Cc2c(F)cccc2Cl)c1	6	17%	-1	1%	-4%	10%
C(#CSCc1ccccc1)SCc1ccccc1	-30	-30%	/	14%	10%	-12%
